Compound activity: PubChem, National Center for Advancing Translational Sciences (NCATS)
12-LOX inh = ALOX12 (human) lipoxygenase inhibition; P18054; purified 12hLO, xylenol orange hydroperoxide absorbance; Potency, µM (highest dose often 108 µM), for the others: at the highest dose activity change, negative = inhibition, most hits filed as inhibitors; 580,000 compounds, 1.1% hits; note: % is set by controls: 0 for no effect and ±100 for the full control effect
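Hydroperoxide product was detected by ferrous iron/xylenol orange as the 573 to 405 nm absorbance ratio. Arachidonic acid at 40 uM (final) was turned over for 30 min at room temperature by 150 nM human 12hLO, pH 7.0 Hepes buffer, after 15 min compound preincubation.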
G9a inh = blocks human histone lysine methyltransferase G9a | Q96KQ7 | G9a H3K9 monomethylation, AlphaScreen, 2 h | Potency, µM (top dose mostly 102 µM), for inactives: at the top dose activity, negative = inhibition, actives largely listed as inhibitors | 350,000 compounds, 8.8% hits; note: % is set by controls: 0 for no effect and ±100 for the full control effect; nearly all actives have a fitted effect of over 75% in size
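G9a (20 nM) was preincubated 15 min with compound, then reacted 2 h at room temperature with 500 nM biotin-H3K9 peptide and 20 µM SAM. Monomethyl-H3K9 detected by AlphaScreen using anti-H3K9me1 antibody.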
PLK1 PBD block = PLK1 (human) polo-box domain binding inhibition; Potency, µM, without a hit: max response, negative = inhibition, most hits filed as inhibitors; P53350; AID 720504; Plk1 PBD binding of FITC phosphopeptide, fluorescence polarization; 360,000 compounds, 2.8% hits; note: series mostly up to about 57 µM; % is set by controls: 0 for no effect and ±100 for the full control effect; nearly all actives have a fitted effect of over 65% in size
Target sequence (P53350 whole entry, looked up, the tested form may be a part): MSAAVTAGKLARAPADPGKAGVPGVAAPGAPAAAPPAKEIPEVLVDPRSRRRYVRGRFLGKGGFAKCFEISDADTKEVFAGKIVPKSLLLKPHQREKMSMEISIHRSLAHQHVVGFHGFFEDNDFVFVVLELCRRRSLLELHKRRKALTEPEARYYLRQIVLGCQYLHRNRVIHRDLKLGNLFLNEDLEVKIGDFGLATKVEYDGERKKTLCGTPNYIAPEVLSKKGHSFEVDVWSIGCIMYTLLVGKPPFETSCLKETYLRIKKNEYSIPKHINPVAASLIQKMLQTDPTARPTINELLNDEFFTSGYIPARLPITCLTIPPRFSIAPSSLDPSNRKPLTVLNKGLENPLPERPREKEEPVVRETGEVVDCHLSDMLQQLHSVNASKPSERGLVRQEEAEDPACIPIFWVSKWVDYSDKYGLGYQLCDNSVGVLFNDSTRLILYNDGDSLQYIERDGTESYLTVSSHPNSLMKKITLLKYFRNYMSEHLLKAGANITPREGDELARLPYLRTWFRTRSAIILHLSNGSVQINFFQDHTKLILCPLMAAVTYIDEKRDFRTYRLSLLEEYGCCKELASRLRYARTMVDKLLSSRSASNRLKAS
HP1b chromo inh = inhibitors of HP1-beta chromodomain binding to methylated histone tails. AID 540317. AlphaScreen HP1-beta / biotin-H3K9me3 peptide binding. 390,000 compounds, 0.56% hits. P83916. Potency, µM (series often up to 114 µM), for inactives: at the top dose activity change, negative = inhibition, hits mostly inhibitors; note: nearly all actives have a fitted effect of over 70% in size
Target sequence (P83916 whole entry, looked up): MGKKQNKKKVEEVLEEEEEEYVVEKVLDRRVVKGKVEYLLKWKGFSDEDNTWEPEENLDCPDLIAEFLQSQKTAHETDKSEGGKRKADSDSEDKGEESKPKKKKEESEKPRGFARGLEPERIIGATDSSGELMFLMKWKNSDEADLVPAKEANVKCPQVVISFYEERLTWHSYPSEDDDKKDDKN
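Compound inhibition of the preformed complex between 50 nM HP1-beta and 50 nM biotinylated H3K9me3 peptide was read by AlphaScreen. Buffer was PBS pH 7.4 with 0.01% Tween-20. Incubations ran 30 min at room temperature, with 10 ug/mL donor/acceptor beads.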
BAZ2B inh = inhibitors of human BAZ2B bromodomain | AlphaScreen BAZ2B-H3K14Ac peptide displacement | Potency, µM (doses to about 114 µM), without a hit: top-dose activity change, negative = inhibition, hits mostly inhibitors | Q9UIF8 | 360,000 compounds, 4.4% hits; note: % is set by controls: 0 for no effect and ±100 for the full control effect; nearly all actives have a fitted effect of over 60% in size
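BAZ2B (50 nM) with biotin-H3(5-23)K14Ac peptide (50 nM) in PBS pH 7.4, 0.01% Tween-20, preformed 30 min, then compound 30 min at room temperature; top concentration 110uM. AlphaScreen streptavidin donor/nickel chelate acceptor beads (10 ug/mL final), 20 min dark, signal read.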
JMJD2A Tudor = blocks the human JMJD2A Tudor domain; Potency, µM (top dose mostly 114 µM), without a hit: at the highest dose activity change, negative = inhibition, hits mostly inhibitors; O75164; AID 504339; AlphaScreen JMJD2A-Tudor / H3K4me3 peptide binding; 390,000 compounds, 4.4% hits; note: % is set by controls: 0 for no effect and ±100 for the full control effect; nearly all actives have a fitted effect of over 50% in size
Active calls of the source: *; u = inconclusive; x = no result given; ! = repeats disagree; [ ] = remark or other dose. An excerpt weighted towards active compounds, which were near 9% of everything screened. Calls come from the whole dose curve; as a rule, active = well fitted curve in the direction sought with a large enough effect; inconclusive = small, poorly fitted or top-dose-only effect, or another doubt; inactive = no such curve, though single readings can be large; an effect the other way counts as inactive or inconclusive. Potency is the fitted concentration of half-maximal effect.

SMILES | 12-LOX inh | G9a inh | PLK1 PBD block | HP1b chromo inh | BAZ2B inh | JMJD2A Tudor
O=C(Cn1cnc2sc(-c3ccccc3)cc2c1=O)NCc1ccco1 | 0.0% | 12.6µM* | 2.67µM* | 8.91µM* | u | 3.16µM*
COc1cc(-c2cc(NC=O)c3ncc(-c4ccc(C(C)=O)cc4)n3c2)ccc1O | u | x | -9.5% | x | x | x
COc1ccc(NC(=O)CN(C)C(=O)c2ccc3ccccc3n2)cc1 | -0.1% | x | -2.5% | -9.5% | x | -19.9%
CN(C)c1ccc(N2C(=NC(=O)C3CCCO3)SC3CS(=O)(=O)CC32)cc1 (centres undefined) | -1.2% | 44.7µM* | -7.0% | 8.6% | u | u
COc1cccc(Nc2nc(-c3ccc(CN(C)C(C)=O)cc3)cs2)c1 | -29.9% | x | x | x | x | x
C/C(=N\N1C(=O)c2ccccc2NC1c1ccco1)c1ccccc1O (centres undefined) | 1.5% | -45.0% | -6.7% | u | 70.8µM* | u
CCN(Cc1ccccc1)C1CCN(Cc2ccccc2)CC1 | x | 70.8µM* | 3.6% | 29.4% | -23.9% | -6.0%
CCc1ccc(N=C2NC(=O)/C(=C/c3cc(Br)c(OCC(=O)O)c(OC)c3)S2)cc1 | 18.5% | 50.1µM* | 29.9µM* | u | 50.1µM* | 50.1µM*
O=C1c2ccccc2NC(c2cccc([N+](=O)[O-])c2)N1CCc1ccccc1 (centres undefined) | u | 44.7µM* | -10.3% | -12.5% | u | u
Cc1nc(SCc2ccccc2)n[nH]1 | 149.9% | 36.2% | -9.1% | 14.3% | -6.6% | -4.1%
CCN(CCCNc1ncnc2nc[nH]c12)c1cccc(C)c1 | -0.1% | 17.8µM* | -1.0% | -19.2% | 50.1µM* | 39.8µM*
O=C1CC(Cc2ccccc2)C(=O)N1Cc1ccco1 (centres undefined) | x | 44.7µM* | -17.6% | 16.0% | -33.4% | -20.4%
Cc1ccc(-n2ncc(C(=O)NCC3CCN(C4CCCC4)C3)c2C2CCN(C(=O)OC(C)(C)C)CC2)cc1 (centres undefined) | -10.5% | 70.8µM* | -11.9% | 46.7% | u | -30.4%
O=C(O)CS(=O)(=O)CCCc1ccccc1 | -62.8% | x | x | x | x | x
Cn1ccnc1SCc1cn2ccccc2n1 | 0.0% | u | -5.9% | 4.8% | -4.1% | u
CCN(CC)C(=O)[C@H]1C[C@H](CC(=O)NC/C=C(\C)CCC=C(C)C)C(=O)N2CCc3c([nH]c4cc(-c5ccco5)ccc34)[C@]12C | -45.6% | x | -11.9% | u | x | 31.6µM*
Cc1ccc(N2CC(C(=O)NC3=NCCS3)CC2=O)cc1C (centres undefined) | -20.3% | -12.8%[59 µM] | -13.4% | 15.0% | 5.1% | -20.8%
CCCC(c1nnnn1CCOC)N1CCN(C(=O)c2ccco2)CC1 (centres undefined) | u | 44.7µM* | -2.6% | 11.3% | u | u
O=C(Cn1ncc2c3ccccc3n(Cc3ccc(F)cc3)c2c1=O)NCc1ccccn1 | 0.3% | 12.1%[59 µM] | x | 40.3% | 4.9% | -15.8%
CCOc1ccc(NCc2nnc(SCc3ccc(Cl)cc3)n2-c2ccccc2)cc1 | -13.6% | 25.1µM* | -17.4% | u | 14.1µM* | 22.4µM*
CCCCNC(=O)CN1CCN(c2ncc(NC(=O)c3ccc(Cl)cc3)cc2C(=O)O)CC1 | 35.5µM* | u | x | -31.0% | 50.1µM* | 79.4µM*
CCc1ccccc1NC(=O)c1ccc(F)c(S(=O)(=O)N2CCC(C(N)=O)CC2)c1 | 23.3% | 11.9%[59 µM] | -8.4% | 5.0% | 2.1% | -6.3%
Cc1csc2nc(COC(=O)c3ccc(Cl)c([N+](=O)[O-])c3)cc(=O)n12 | 224.7% | -7.3%[59 µM] | u | -21.0%[57 µM] | 1.7% | 28.2µM*
COc1ccc(C(=O)Nc2nnc(C(C)C)s2)cc1OC | -7.2% | 7.6%[59 µM] | x | 6.8% | 3.4% | 11.8%
Cc1ccc(Cl)cc1N1CCN(CC(=O)Nc2ccc3[nH]c(=O)[nH]c3c2)CC1 | 16.5% | -47.9%[12.7 µM] | -13.2% | 6.0% | 2.5% | -9.2%
SMILES | 12-LOX inh | G9a inh | PLK1 PBD block | HP1b chromo inh | BAZ2B inh | JMJD2A Tudor
S=C(N/N=C/c1ccccc1)N1CCOCC1 | -11.7% | u | -0.6% | 19.5% | u | 89.1µM*
Cc1ccn2c(NCc3ccc4c(c3)OCO4)c(-c3ccc(O)cc3)nc2c1 | 6.7% | 11.1%[59 µM] | -9.0% | 14.1% | 2.8% | -2.2%
CCc1cccc(CC)c1NC(=O)Cn1nc(C(=O)O)c2ccccc2c1=O | -17.0% | x | x | x | x | x
COCCCNC(=S)N1CCN(S(=O)(=O)c2ccc(OC)cc2)CC1 | -7.6% | 16.5% | 21.2µM* | u | -10.2% | -25.6%[11.4 µM]
COc1cccc(-c2nnc(SCC(=O)Nc3cc(C)on3)n2C)c1 | u | 50.1µM* | 1.0% | 16.6% | -1.6% | -4.2%
CC(=O)c1ccccc1OC(=O)COc1ccc([N+](=O)[O-])cc1 | 16.7% | x | 21.2µM* | 34.2% | -0.1% | -10.3%
COc1ccc2c(c1)CCc1c(C(=O)NCC(C)C)noc1-2 | 0.9% | 12.4%[59 µM] | -8.1% | 68.0% | -3.3% | -8.1%[11.4 µM]
CCCCN(C(=O)CSc1nnc(-c2ccc(OC)cc2)n1CC)c1c(N)n(Cc2ccccc2)c(=O)[nH]c1=O | 1.6% | 4.7%[59 µM] | -17.1% | 14.4% | 7.7% | -13.8%
CCc1noc(C)c1C(=O)N1CCN(S(=O)(=O)c2ccc(C(C)=O)cc2)CC1 | u | 39.8µM* | -18.4% | 12.2% | 11.2% | -10.3%
O=C(CSc1nncn1-c1ccccc1)Nc1ccc(N2CCOCC2)cc1 | 24.2% | x | 2.67µM* | -12.3% | -5.7% | 10µM*
COCC(=O)N1C2CCCC1CC(=O)C2 | 3.0%[176 µM] | x | x | x | x | x
COC(=O)c1ccc(O)c(Sc2cc(C(=O)OC)ccc2O)c1 | u | 10µM* | u | 40.8% | 8.0% | -2.8%
Cc1cc(Br)ccc1NS(=O)(=O)c1c(C)[nH]c(=O)[nH]c1=O | -9.3% | 44.7µM* | -16.3% | 25.2% | -0.9% | -11.5%
CCOC(=O)c1c(-c2ccccc2)csc1N1C(=O)Nc2ccccc2N1O | -11.2% | u | -15.2% | 18.9% | x | -21.1%
N=c1n(CCN2CCCCC2)c2ccccc2n1CC(O)c1ccc(Cl)c(Cl)c1 (centres undefined) | u | 17.8µM* | u | 25.3% | -9.6% | u
CC(C)CCn1c(SCC(=O)Nc2ccccc2C(F)(F)F)nc2nccnc2c1=O | u | 6.31µM* | -19.8% | 12.3% | 79.4µM* | -26.7%
COc1ccc2nc(SCC(=O)N(Cc3ccccc3)C3CCS(=O)(=O)C3)[nH]c2c1 (centres undefined) | 8.3% | x | x | x | x | x
CC(C)(C)NC(=O)CSc1nc2ccccc2c(=O)[nH]1 | 0.0% | 1.6% | 1.7% | 53.2% | -20.6% | 6.6%
COc1cccc(-c2nc(SCC(=O)NCc3ccco3)c3c(=O)n(C)c(=O)n(C)c3n2)c1 | u | 12.8%[59 µM] | x | 10.7%[57 µM] | 6.8% | -11.0%
CCn1c(-c2ccccc2O)n[nH]c1=S | -19.8% | 14.1µM* | -22.3% | 29.3% | -32.4% | 3.98µM*
